Screening results from PubChem.
HIF-2a inh = inhibitors of HIF-2a; 786-0 RCC cells HIF-2a reporter, luciferase luminescence, overnight; inhibition, % at 18.8 µM; hit rate 0.72% among 360,000;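 active = inhibition of the luminescence signal of 40% or more relative to plate controls, in a single-dose primary screen at 18.75 µM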
TROY signal inh = blocks TROY-dependent signaling in reporter cells; Q293 LMP1-TROYcd NF-kB luciferase reporter, 4 h; inhibition, % at 10 µM; hit rate 0.98% among 360,000; AID 1347056;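 active = compounds whose plate-normalised and pattern-corrected inhibition of the luciferase reporter signal at the single screening dose is 50% or more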
TWEAK-Fn14 inh = inhibitors of TWEAK-Fn14 interaction signaling | TWEAK-stimulated Fn14 reporter cells, luciferase luminescence, 8 h | inhibition, % at 10 µM | hit rate 2% among 360,000 | AID 1159606; in the data active = inhibition above about 50%
Peg3 promoter = inhibitors of Peg3 promoter | hit rate 1.7% among 360,000 | HeLa PEG-Prom luciferase reporter, luminescence, overnight | inhibition, % at 20 µM;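 active = inhibition of at least 50% at 20 µM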
CF NFkB block = inhibitors of cystic fibrosis induced NF-kB; KKLEB NF-kB-GFP reporter, PAF-induced, GFP fluorescence overnight; inhibition, % at 5 µM; hit rate 0.86% among 360,000;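 active = at least 50% inhibition at 5 µM, scaled per plate between neutral and stimulator controls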;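 note: PAF is a Pseudomonas aeruginosa culture filtrate used as stimulus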
KKLEB cytotox = reduces viability of KKLEB cystic fibrosis airway cells. KKLEB CF airway cells viability, ATPlite luminescence, overnight; hits give low values; cells stimulated with P. aeruginosa culture filtrate. activity change (cytotoxicity), % at 5 µM. hit rate 0.36% among 360,000. AID 602141;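 active = corrected activity change at or below -50% at 5 µM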
Of the large screens only hits and unclear results are named; the others gave an inactive call. Hits are enriched below; roughly 4% of the tested compounds scored in any of these assays.

CC(=O)c1cccc(N(C(=O)c2ccco2)C(C(=O)NC2CCCC2)c2ccccc2F)c1 (centres undefined)	TWEAK-Fn14 inh 53
CCC(CO)Nc1ccn2nc(-c3cccs3)cc2n1 (centres undefined)	none
O=C(Nc1ccccc1)C1COc2ccccc2O1 (centres undefined)	TWEAK-Fn14 inh 80.5
COC(=O)c1cccc(NC(=O)/C=C/c2ccc([N+](=O)[O-])cc2)c1	none
O=c1/c(=C/c2ccc(O)c([N+](=O)[O-])c2)sc2nc3ccccc3n12	none
CCOc1ccccc1CNC(=O)C1CCCN(c2nnc(C)c3c(C)n(-c4ccccc4)nc23)C1 (centres undefined)	Peg3 promoter 55
NC(=O)C1CCN(CC(=O)Nc2ccccc2C(=O)NC2CC2)CC1	none
CC(C)Cc1cc(C(=O)N2CCN(C(c3ccccc3)c3ccccc3)CC2)no1	none
CC(SCc1ccccc1)C(=O)Nc1ccc(F)cc1 (centres undefined)	none
S=C(Nc1ccc(N2CCOCC2)cc1)Nc1ccc2nc(-c3ccco3)c(-c3ccco3)nc2c1	TWEAK-Fn14 inh 71.6
CCc1nc2ccc(C(=O)Nc3cc(-c4ccccc4)ccc3OC)cn2c1N(C)Cc1nccs1	Peg3 promoter 67.5
O=C(Cc1cccc(C(F)(F)F)c1)Nc1ccccc1	none
NC(Cc1ccc(Cl)cc1)c1csc(NC(=O)Nc2ccccc2)n1 (centres undefined)	Peg3 promoter 101
O=C(NCc1ccc(Cl)cc1)c1ccc(-c2ccc(F)c(F)c2)c2ccoc12	none
COC(=O)C1=C(C(=O)OC)[C@@H]2N(C)c3ccc(OC)cc3[C@@]23C[C@@H](C(=O)OC)N(C(=O)c2ccc(Br)cc2)C3=N1	TWEAK-Fn14 inh 53, Peg3 promoter 79, CF NFkB block 55
COc1ccc(-n2nc(C(=O)NCC(=O)NCCCN3CCOCC3)c3ccccc3c2=O)cc1OC	KKLEB cytotox -76.3
CC[C@@]1(c2ccccc2)C(=O)N(C(=O)OC)N1C(=O)OC	none
Cc1cc(C)n(CC(=O)NC2CCCc3c2cnn3-c2ccc(C)c(C)c2)n1 (centres undefined)	none
CC(C)(C)c1ccc(-n2nc(C#N)c(Cl)cc2=O)cc1	HIF-2a inh 92.2, TROY signal inh 89.4, TWEAK-Fn14 inh 104.7, Peg3 promoter 103.8, CF NFkB block 90.6, KKLEB cytotox -101.4
O=C(CNc1ccccc1F)Nc1cc(S(=O)(=O)N2CCCCC2)ccc1Cl	none
O=[N+]([O-])c1ccc2c(c1)Cc1cc(F)ccc1-2	none
Cc1cc(C)cc(NC(=O)C2CCN(S(=O)(=O)c3ccc4c(c3)NC(=O)C(C)S4)CC2)c1 (centres undefined)	none
CCc1nc2c(OCc3ccccc3C)cccn2c1N(C)C(=O)C1CC1	none
Cc1ccc(S(=O)(=O)NC(=O)C2(C)CCN2C(=O)CCc2ccc(Cl)cc2Cl)nc1 (centres undefined)	none
N#CC1=C(N)NC(SCc2ccc(Br)cc2)=C(C#N)C12CCCCC2	TROY signal inh 54
CC1=C(C(=O)N(C(C)C)C(C)C)CC(CC(=O)NC(c2ccccc2)c2ccccc2)C(=O)N1Cc1ccc(F)cc1 (centres undefined)	none
c1ccc(-c2ccc(-c3nc(-c4ccncc4)no3)cc2)cc1	TWEAK-Fn14 inh 64.8
NCc1csc(NC(=O)Nc2cccc(C(F)(F)F)c2)n1	none
COc1cccc(C(=O)NC2=NCCS2)c1	none
CCOC(=O)CN(C(=O)CSc1nnc2c(n1)[nH]c1ccc(OC)cc12)c1ccc(F)cc1	TROY signal inh 74.5, TWEAK-Fn14 inh 66.5
COc1ccc(Cl)cc1NC(=O)c1cnc2sccn2c1=O	none
Cn1cc(Cl)c(C(=O)Nc2nc3ccccc3s2)n1	TWEAK-Fn14 inh 57
Cc1ccccc1N(CC(=O)NCc1ccc2c(c1)OCO2)C(=O)C1CSC(=O)C1 (centres undefined)	TWEAK-Fn14 inh 50
COc1ccc(S(=O)(=O)n2nc(OC(=O)c3ccc(C)cc3)cc2N)cc1	TROY signal inh 59
CCOC(=O)C1=C(C)NC(=O)CC1c1cc2c(cc1Br)OCO2 (centres undefined)	TWEAK-Fn14 inh 100.5 (no result: TROY signal inh)
CCC(=O)Nc1ccc2c(c1)OCCO2	none
CN1CCc2cc3c(c4c2[C@H]1[C@H](O)c1ccccc1-4)OCO3	Peg3 promoter 65.5
COc1ccc(N2CCN(C(=O)CCS(=O)(=O)c3ccc4c(c3)NC(=O)C(C)S4)CC2)cc1 (centres undefined)	none
C/C(=N\NC(=O)C(C)Sc1ccccc1)c1ccc([N+](=O)[O-])cc1 (centres undefined)	none
C[C@]12CC[C@@H]3c4cc(O)c(O)cc4CC[C@H]3[C@@H]1CC[C@@H]2O	CF NFkB block 54.6
CS(=O)(=O)c1ccc(C(=O)OCc2nnc(-c3ccc(Cl)cc3)o2)cc1[N+](=O)[O-]	TROY signal inh 66, TWEAK-Fn14 inh 64, Peg3 promoter 104
COC(=O)[C@H](CC(C)C)NC(=O)CC[C@H]1O[C@@H](n2ccc(=O)[nH]c2=O)[C@H](O)[C@@H]1O	none
O=[N+]([O-])c1c(NCCCO)cc(Sc2nc3ccccc3s2)c2nonc12	Peg3 promoter 100.7
COCc1nnc(NC(=O)c2ccc(S(=O)(=O)N3CCCc4ccccc43)cc2)o1	none
CCCCc1ccc(-c2nc(-c3ccncc3)no2)cc1	none
Cc1cc(C)c(NC(=S)NC(NC(=O)c2ccccc2)C(Cl)(Cl)Cl)c(C)c1 (centres undefined)	Peg3 promoter 69.0
CC(=O)N/C(=N\c1nc(C)cc(C)n1)Nc1ccc2ccccc2c1	TROY signal inh 77.5, TWEAK-Fn14 inh 74.0
O=C(NCC(=O)N(c1ccc(F)cc1)C(C(=O)NC1CCCCC1)c1ccncc1)c1ccco1 (centres undefined)	none
CCOC(=O)/C=c1\s/c(=C\c2ccc3cc(OC)ccc3c2)c(=O)n1CC(=O)NCC1CCCO1 (centres undefined)	Peg3 promoter 60.9
O=C(Nc1nncs1)C1COc2ccccc2O1 (centres undefined)	none
CCOC(=O)c1c(C)sc2c1N(C(=O)CCl)c1cc(Cl)ccc1S2	HIF-2a inh 91, Peg3 promoter 87, CF NFkB block 69, KKLEB cytotox -76
Cc1ccc2ncccc2c1	none
Cc1ccccc1C(=O)Nc1ccc2c(c1)OCCO2	TWEAK-Fn14 inh 57.8
CC(C)CC1C(=O)N(Cc2cn(CCC3OCCCO3)nn2)CCS(=O)(=O)N1Cc1ccc(-c2ccc(Cl)c(Cl)c2)cc1 (centres undefined)	Peg3 promoter 56
COc1ccc(/C=N/N=C/c2ccc(OC)c(OC)c2)cc1OC	none
Cc1ccc2c(c1)CC(C)N2S(=O)(=O)c1nnc(NC(=O)CC(C)C)s1 (centres undefined)	none
Cc1ccc(N(C)S(=O)(=O)c2cccc(C(=O)NC3CC(C)(C)NC(C)(C)C3)c2)cc1	none
CCN1CCN(c2ccc(N3CCN(S(=O)(=O)c4cc([N+](=O)[O-])ccc4C)CC3)nn2)CC1	none
Cc1c(CN2CCC(CO)(Cc3cccc(C(F)(F)F)c3)CC2)c2ccccc2n1C	Peg3 promoter 111.6
COc1ccccc1N(CC(=O)Nc1ccccc1C)S(C)(=O)=O	none
CCOC(=O)N1CCN(Cc2nc(N)nc(Nc3ccc(Oc4ccccc4)cc3)n2)CC1	TWEAK-Fn14 inh 51.7
Cc1cccc(NC(=O)COc2ccc3c(c2)CCC3)n1	none
Cc1cc(C)cc(NC(=S)NCc2ccc3[nH]c4c(c3c2)CCCC4)c1	Peg3 promoter 67
